Compound activity from PubChem BioAssay.
ATXN2 expr inh – reduces ATXN2 reporter expression in HEK-293 cells. HEK-293 ATXN2-luciferase reporter, luminescence, 24 h. Potency, µM (top dose mostly 57 µM), for inactives: at the highest dose activity change, negative = inhibition, hits mostly inhibitors. 0.72% of 360,000 active; further: on the % scale 0 is the no-effect control and ±100 the full control effect; nearly all actives have a fitted effect of over 55% in size
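qHTS (up to 57 uM final) was run with 24 h compound exposure of reporter cells at 37 °C. Each well was multiplexed: SteadyGlo luminescence measured ATXN2-luciferase expression after a fluorogenic Gly-Phe-AFC viability readout (25 uM final).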
TDP1 cell noCPT – qHTS for Inhibitors of human tyrosyl-DNA phosphodiesterase 1 (TDP1): qHTS in cells in absence of CPT; DT40 Tdp1-/- hTDP1 cells, no CPT, ATP luminescence, 48 h; 15% of 420,000 active; Potency, µM (titrated, usually from 46.2 µM), for inactives: at the top dose activity change, negative = growth inhibition, hits mostly inhibitors; further: on the % scale 0 is the no-effect control and ±100 the full control effect; nearly all actives have a fitted effect of over 55% in size
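Chicken DT40 Tdp1-/- cells complemented with human TDP1, screened without camptothecin (DMSO vehicle only), 400 cells/well. Compounds pin-transferred, cells incubated at 37 °C for at least 48 hr. Growth read as ATP-dependent luminescence (CellTiter-Glo, 30 min at RT).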
HepG2 viability – kills HepG2 cells in TGF-b inhibitor counter-screen | Potency, µM (top dose mostly 46.1 µM), inactives show top-dose activity change, negative = cytotoxicity, most hits filed as cytotoxic | HepG2 CAGA-GFP viability, ATP luminescence, 18 h | 0.76% of 410,000 active
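HepG2 CAGA-GFP cells (1000/well, DMEM with 1% FBS) received compound, then TGF-beta at 500 pg/mL final, and were incubated 18 hours at 37 degrees C. Viability was read by CellTiter-Glo luminescence. Media-only wells were set as complete cell-killing and DMSO as no toxicity.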
DT40 TDP1 CPT – growth inhibition of DT40 Tdp1-/-;hTDP1 cells with camptothecin (screen for TDP1 inhibitors); AID 686979; chicken DT40 Tdp1-/-;hTDP1 cells + 20 nM CPT, ATP luminescence, 48 h; 12% of 420,000 active; Potency, µM (highest dose often 46.2 µM), for inactives: top-dose activity change, negative = growth inhibition, most hits filed as inhibitors; further: on the % scale 0 is the no-effect control and ±100 the full control effect; nearly all actives have a fitted effect of over 55% in size
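Chicken DT40 Tdp1-/- cells complemented with human TDP1, 400 cells/well, exposed to compounds plus 20 nM camptothecin for at least 48 h at 37 C; viability read as ATP content by CellTiter-Glo luminescence.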
ATXN viability – reduces viability in counter-screen for ATXN expression inhibitors | 0.49% of 400,000 active | Potency, µM (doses to about 56.7 µM), most hits filed as cytotoxic | S2 cells (HEK-293 line with an ATXN2-luciferase reporter) viability, CellTiter-Fluor protease fluorescence, 24 h; further: nearly all actives have a fitted effect of over 40% in size
TGFb SMAD3 inh – blocks TGF-b signaling; AID 588855; HepG2 CAGA-GFP TGF-b/SMAD3 reporter, GFP fluorescence, 18 h; TGF-beta stimulated, 500 pg/mL final; Potency, µM (titrated, usually from 46.1 µM), for the others: at the top dose activity, negative = inhibition, most hits filed as inhibitors; 1.2% of 410,000 active; further: on the % scale 0 is the no-effect control and ±100 the full control effect; nearly all actives have a fitted effect of over 65% in size
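GFP signal (ex488/em500-530) from TGF-beta-stimulated HEPG2 CAGA-GFP cells, 500 pg/mL final, 18 h at 37 degrees C in DMEM plus 1% FBS, normalized to unstimulated and DMSO-stimulated controls.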
Numbers without * were called inactive; i = inactive; ? = inconclusive; . = not tested or not shown; [ ] = dose if it differs, or a comment. This is a sample that favours compounds with a hit; in the whole collection about 17% have one here. The call rests on the fitted dose curve; in most records, active means well fitted curve in the direction sought with a large enough effect; inconclusive means small, poorly fitted or top-dose-only effect, or another doubt; inactive means no such curve, though single readings can be large; an effect the other way counts as inactive or inconclusive. Potency means the concentration at half of the fitted maximal effect.

SMILES	ATXN2 expr inh	TDP1 cell noCPT	HepG2 viability	DT40 TDP1 CPT	ATXN viability	TGFb SMAD3 inh
CCOc1ccc(-n2c(=O)c3c(C)c(C(=O)N(C)C)sc3n(CC(=O)Nc3c(C)cc(C)cc3C)c2=O)cc1	.	-17.8%	12.7%	-29.2%	.	2.3%
C=C(C)Cn1c(=O)c2c(nc3n2CCN3c2cc(C)cc(C)c2)n(C)c1=O	.	23.1µM*	-9.7%	-24.0%	.	-1.9%
Cc1cccc(CN(C)C[C@H]2OCc3cnnn3CCCC(=O)N([C@@H](C)CO)C[C@@H]2C)c1	10.3%	-21.2%	1.9%	2.2%	i	0.1%
O=C1c2[nH]nc(-c3ccccc3O)c2C(c2cccc(Cl)c2)N1Cc1cccnc1 (stereo unspecified)	?	?	-22.5%	?	?	-6.2%
CCOC(=O)C(CCC(C)=O)C(=O)c1ccccc1 (stereo unspecified)	3.8%	-13.2%	4.4%	18.5%	i	2.3%
COc1ccc(CCNC(=O)CCCn2c(=S)[nH]c3ccsc3c2=O)cc1OC	.	?	0.0%	-0.7%	i	-5.7%
CCOC(=O)c1ccc(N2C(=O)c3n[nH]c(C)c3C2c2ccc(OC)cc2)cc1 (stereo unspecified)	-1.0%	?	-25.7%	-17.4%	i	3.0%
Cc1ccc(C(=O)N2CCc3cc(CNC(=O)c4ccccc4F)ccc32)cc1	.	20.6µM*	-16.6%	?	.	-21.1%
Cc1ccc(S(=O)(=O)N2CCCCC2)cc1NC(=O)C1CC1	-8.6%	-4.8%	-35.3%	-6.6%	i	-4.0%
O=C(NC1CCCCC1)c1cc(C2CC2)nn1-c1ccccc1	7.5%	16.4µM*	-17.8%	16.4µM*	i	13.7%
Cc1ccc(NC(=O)c2cc(-c3ccccc3)nn2-c2ccccc2)cc1	-19.7%	20.6µM*	0.2%	?	i	-6.0%
O=C(Nc1cccc(F)c1)NC1(C(=O)NCC2CCCO2)CCCCC1 (stereo unspecified)	1.1%	-0.3%	2.8%	21.5%	i	8.3%
COc1cc(CN(C(=O)c2oc3ccccc3c2C)C2CCS(=O)(=O)C2)cc(OC)c1OC (stereo unspecified)	7.1%	?	-29.5%	?	i	-4.1%
O=C(Nc1cccc(C(F)(F)F)c1)c1sc(Cl)nc1C(F)(F)F	-37.0%	10.3µM*	-36.1%	16.4µM*	?	-14.7%
Cc1cccc(S(=O)(=O)N2CCN(c3nc(-c4cccs4)nc4ccccc34)CC2)c1	.	-12.7%	.	-9.5%	.	.
Cc1ccc(Cl)cc1N1CCN(C(=O)C2CCN(S(=O)(=O)c3cccc4nonc34)CC2)CC1	-8.7%	7.31µM*	-12.0%	11.6µM*	i	-3.5%
Cc1ccc(C(C#N)c2ccc(C(=O)c3ccc(F)cc3)cc2)cc1 (stereo unspecified)	-16.9%	8.2µM*	-19.8%	23.1µM*	i	-22.6%
Cc1ccc(C(=O)NCC(=O)OCc2nnc(-c3ccc([N+](=O)[O-])cc3)o2)s1	-7.7%	-29.3%	3.0%	?	i	-1.2%
NC(=S)N1CCCc2ccccc21	-16.7%	-5.2%	11.5%	-1.6%	i	4.1%
CCOc1ccc(CC(=O)NCCS(=O)(=O)N2CCN(c3ccccc3OC)CC2)cc1	.	20.6µM*	-18.5%	11.6µM*	.	?
CCOC(=O)Cc1ccc(Nc2nc(NCCOC)nc3ccsc23)cc1	0.0%	14.6µM*	-27.8%	13µM*	?	-14.6%
Cn1cc(-c2nc3cnc(N4CCNCC4)nc3n(C)c2=O)c2ccccc21	.	5.8µM*	.	5.17µM*	.	.
COc1ccc(C(=O)NCC2Cc3cccc(-c4ccc(S(C)(=O)=O)cc4)c3O2)c(OC)n1 (stereo unspecified)	.	-9.0%	.	10.3%[9.04 µM]	i	.
COc1ccc(/C=N/NC(=O)c2cc(-c3ccccc3)nc3ccccc23)c(OC)c1	.	?	-22.7%	14.6µM*	i	-12.7%
CCCOc1ccc(-c2nn(-c3ccccc3)cc2/C=C2\SC(N)=NC2=O)cc1C	13.1%	?	4.6%	16.4µM*	i	11.7%
SMILES	ATXN2 expr inh	TDP1 cell noCPT	HepG2 viability	DT40 TDP1 CPT	ATXN viability	TGFb SMAD3 inh
CCOC(=O)C1CCN(C(=O)CNS(=O)(=O)c2cccs2)CC1	-11.6%	-17.8%	-10.8%	-10.5%	i	0.0%
COc1cc2c(cc1NC(=S)NC(=O)/C=C/c1ccc(OC)c(OC)c1)oc1ccccc12	-30.0%[11.3 µM]	5.1%	-5.8%	5.6%	i	12.0%
COc1ccc2c(c1)CC(C(=O)NCCN1CCN(c3cccc(Cl)c3)CC1)CO2 (stereo unspecified)	-30.0%	14.6µM*	-25.7%	16.4µM*	?	-10.3%
COc1ccc(C(=O)COc2ccccc2C(=O)Nc2ccccc2)cc1	-17.8%	18.4µM*	-2.0%	11.6µM*	i	3.5%
CCOc1ccc(CC(=O)N2CCN=C2SCc2ccc([N+](=O)[O-])cc2)cc1	22.0%	29.1µM*	-11.2%	?	i	?
O=C(Cn1nc(N2CCN(c3ccccc3)CC2)ccc1=O)NCc1ccccc1F	-5.6%	?	-17.6%	-25.6%	i	-24.6%
Cc1c(Cl)cccc1NC(=O)c1cc2nc(-c3ccc4c(c3)OCO4)cc(C(F)(F)F)n2n1	.	-19.1%	-2.2%	-7.8%	.	-15.8%
COc1cc(OC)c(OC)cc1/C=c1\[nH]c(=O)/c(=C/c2cc(OC)c(OC)cc2OC)[nH]c1=O	.	0.708µM*	-23.7%	0.794µM*	.	?
COCCN(CCOC)S(=O)(=O)c1ccc(C(=O)Nc2sc3c(c2C(=O)OC)CCN(C)C3)cc1	-13.9%	?	-17.3%	-13.0%	i	-1.1%
Cn1c(=S)[nH]c(=O)c2ncc(=O)[nH]c21	-28.5%[11.3 µM]	12.6%	20.0%	-1.0%	i	-18.1%
CN1C(=S)N(c2cccnc2)C(=O)/C1=C\c1ccc(C(C)(C)C)cc1	5.1%	14.6µM*	-57.6%	16.4µM*	?	22.4µM*
CC(C)N(c1ccccc1)c1ccc(NC(=O)COC(=O)CCN2C(=O)c3cccc([N+](=O)[O-])c3C2=O)cc1	-16.7%	16.4µM*	-41.6%	?	i	?
Cn1c(-c2ccncc2)nc2cc(C(=O)N3CCCC3c3nccs3)cc(NC(=O)C3CCC3)c21 (stereo unspecified)	.	-15.3%	.	-12.5%[9.04 µM]	i	.
CC(=O)Nc1ccc(S(=O)(=O)NCCC(=O)OCc2nc(N)nc(Nc3ccccc3C)n2)cc1	6.2%	-2.1%	6.2%	-4.7%	i	-7.0%
CC(=O)Nc1ccc(NC(=S)NC(=O)c2cc3ccccc3o2)cc1	11.5%	-1.7%	-0.4%	-5.4%	i	-12.1%
Cn1c(SCC(=O)N2CCCCC2)nc2cccnc21	19.2%	-8.6%	-5.8%	-8.3%	i	-15.5%
CC(C)(C)OC(=O)N1CCC(C(=O)Nc2cccc(C(=O)NCCCc3ccccc3)c2)CC1	-23.7%	20.6µM*	-2.8%	14.6µM*	?	1.7%
